Laboratory results published in article PMC5540273 (PLoS ONE, 2017).

Key:
Details in all cases: concentration: 1 μM, replicates: in singlicate; n = 1
[1] = tested on: CAMK1B
[2] = tested on: CAMK1D
[3] = tested on: CAMK1G
[4] = tested on: CAMK1
[5] = tested on: CAMK2A
[6] = tested on: CAMK2B
[7] = tested on: CAMK2D
[8] = tested on: CAMK2G
[9] = tested on: CAMK4
[10] = tested on: CAMKK1
[11] = tested on: CAMKK2
[12] = tested on: CASK
[13] = tested on: T1, CDC2L1
T1 construct: gene CDK11B

[14] = tested on: CDC2L2
[15] = tested on: T2, CDC2L5
T2 construct: gene CDK13

[16] = tested on: T3, CDK11
T3 construct: gene CDK19

[17] = tested on: CDK2
[18] = tested on: CDK3
[19] = tested on: CDK4-cyclinD1
[20] = tested on: CDK4-cyclinD3
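Further: KINOMEscan kinase panel screen.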

Row | Compound | %Inh [1] | %Inh [2] | %Inh [3] | %Inh [4] | %Inh [5] | %Inh [6] | %Inh [7] | %Inh [8] | %Inh [9] | %Inh [10] | %Inh [11] | %Inh [12] | %Inh [13] | %Inh [14] | %Inh [15] | %Inh [16] | %Inh [17] | %Inh [18] | %Inh [19] | %Inh [20]
1 | NC(=O)c1nnc2ccccc2c1N | 0% | 13% | 7% | 14% | 0% | 0% | 7% | 0% | 0% | 10% | 0% | 36% | 7% | 25% | 11% | 3% | 6% | 19% | 32% | 0%
2 | Cc1ccccc1-n1cnc2c(N)ncnc21 [SKF-97510] | 0% | 5% | 0% | 0% | 24% | 14% | 4% | 4% | 0% | 1% | 8% | 0% | 0% | 1% | 0% | 0% | 0% | 0% | 0% | 0%
3 | Cc1ccc(C(=O)Nc2ccc(Nc3ccnc4cc(-c5ccccn5)ccc34)cc2O)cc1.Cl [GW440146] | 13% | 20% | 0% | 39% | 0% | 0% | 0% | 8% | 0% | 0% | 0% | 3% | 0% | 11% | 0% | 0% | 0% | 5% | 16% | 0%
4 | O=C(Nc1n[nH]c2nc(-c3nccs3)c(Br)cc12)C1CCCC1 [SB-742609] | 20% | 1% | 8% | 0% | 0% | 0% | 15% | 11% | 0% | 8% | 0% | 19% | 100% | 0% | 0% | 0% | 86% | 60% | 41% | 14%
5 | Cc1csc(-c2nc(Nc3ccncc3)c3ccccc3n2)n1 [GW869640] | 9% | 0% | 14% | 5% | 10% | 2% | 17% | 25% | 0% | 26% | 23% | 26% | 0% | 5% | 8% | 7% | 7% | 9% | 11% | 1%
6 | Cc1cc(NCC(c2ccccc2)c2ccccc2)nc(NCc2ccc(C(F)(F)F)cc2)n1 [GW497681] | 0% | 17% | 3% | 12% | 0% | 0% | 13% | 25% | 0% | 5% | 23% | 0% | 0% | 5% | 0% | 0% | 0% | 0% | 0% | 0%
7 | Cn1cncc1-c1ccc2ncnc(Nc3ccc(OCc4ccccc4)cc3)c2c1 [GW320571] | 11% | 23% | 16% | 23% | 0% | 0% | 9% | 10% | 23% | 0% | 0% | 0% | 0% | 0% | 0% | 10% | 4% | 2% | 0% | 13%
8 | Nc1nc(-c2nccs2)c(-c2ccnc3ccccc23)s1 [GW693542] | 7% | 27% | 0% | 30% | 0% | 0% | 0% | 13% | 0% | 6% | 0% | 0% | 0% | 1% | 0% | 0% | 0% | 7% | 0% | 0%
9 | Fc1cccc(COc2nnc(-c3ccc4c(c3)CCO4)o2)c1 | 0% | 0% | 12% | 18% | 0% | 6% | 0% | 7% | 0% | 8% | 0% | 10% | 1% | 0% | 18% | 16% | 0% | 4% | 9% | 0%
10 | CCCc1ccc(S(=O)(=O)NC2CCN(c3ccnc(Nc4ccc(F)cc4)n3)C2)cc1 (stereo not shown) [GSK1379715] | 6% | 0% | 0% | 0% | 0% | 0% | 0% | 0% | 0% | 12% | 0% | 4% | 0% | 0% | 98.6% | 5% | 0% | 22% | 0% | 0%
11 | Clc1cc(Cl)cc(Nc2ccnc(Nc3cc(Cl)cc(Cl)c3)n2)c1 [GSK175726] | 3% | 10% | 0% | 7% | 4% | 0% | 0% | 8% | 0% | 10% | 0% | 13% | 5% | 18% | 0% | 19% | 0% | 0% | 0% | 0%
